In the supplement of paper PMC6555819:

Legend:
Experiment in all cases: PBM binding z-score (relative to random genomic background probes); higher = stronger binding; sequences stand for … in GC…GCGATTGACAGCGTAGAATGAAGG
[1] = tested on: FXR:RXRa (NR concentration 270 nM, RXRa partner concentration 90 nM)
Procedure, shortened: (§1)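 Each nuclear receptor dimer, without ligand, was incubated for 1 h on custom Agilent 4×180K protein-binding microarrays. Binding was detected with antibodies against each partner (one per run), and scanned fluorescence was regression-normalized. The binding z-scores are referenced to random human genomic background probes.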

[2] = tested on: LXRa:RXRa (NR concentration 270 nM, RXRa partner concentration 90 nM)
Procedure, shortened: as §1

[3] = tested on: LXRa homodimer (NR concentration 270 nM)
Procedure, shortened: as §1

[4] = tested on: LXRb:RXRa (NR concentration 270 nM, RXRa partner concentration 90 nM)
Procedure, shortened: as §1

[5] = tested on: LXRb homodimer (NR concentration 270 nM)
Procedure, shortened: as §1

[6] = tested on: PPARa:RXRa (NR concentration 270 nM, RXRa partner concentration 90 nM)
Procedure, shortened: as §1

[7] = tested on: PPARg:RXRa (NR concentration 180 nM, RXRa partner concentration 90 nM)
Procedure, shortened: as §1

[8] = tested on: PPARg:RXRa 270nM:90nM, anti-RXR (NR concentration 270 nM, RXRa partner concentration 90 nM)
Procedure, shortened: as §1

[9] = tested on: PPARg:RXRa 30nM:10nM, anti-RXR (NR concentration 30 nM, RXRa partner concentration 10 nM)
Procedure, shortened: as §1

[10] = tested on: PPARg:RXRa 90nM:30nM, anti-RXR (NR concentration 90 nM, RXRa partner concentration 30 nM)
Procedure, shortened: as §1

| Sequence | PBM binding z-score [1] | PBM binding z-score [2] | PBM binding z-score [3] | PBM binding z-score [4] | PBM binding z-score [5] | PBM binding z-score [6] | PBM binding z-score [7] | PBM binding z-score [8] | PBM binding z-score [9] | PBM binding z-score [10] |
| --- | --- | --- | --- | --- | --- | --- | --- | --- | --- | --- |
| TCGAGTAGCTTAGGGGCATTCAGAATGGCGTCGA | -0.301 | -0.0309 | -0.497 | 0.0994 | -1.06 | 0.246 | -0.362 | 0.211 | 0.569 | 0.263 |
| ATATGTAGGTTACATCCGGGTCATACAGGCTATG | 2.09 | 4.15 | 1.41 | 2.85 | 0.809 | 4.64 | 6.34 | 5.27 | 2.96 | 4.81 |
| ACTATTAGTTGACTAAGGGCAACCGATACGACGC | 0.232 | 0.474 | 0.168 | 0.518 | 0.478 | 0.573 | 1.06 | 0.728 | 0.0857 | 0.518 |
| ATCGCTAGGTAAAGTTCAGTGAAAGATCGATAGA | 0.349 | 1.22 | 0.609 | 0.692 | -0.361 | 1.81 | 1.85 | 3.26 | 1.49 | 2.75 |
| CGTCCAAGGTCATAGGAGGTCTGTGAAGACAGAT | 7.54 | 5.3 | 0.925 | 4.01 | 0.481 | 5.64 | 4.98 | 5.2 | 1.89 | 3.88 |
| TAGCCTAGGTCTGATCGGGCCAGTATACGCTATA | -0.28 | -0.943 | -0.639 | -0.94 | -1.01 | -0.144 | 0.0558 | -0.669 | -0.329 | -0.45 |
| CCTTACGGGTCACTGAAAGGTTATAGCATTTGGA | 5.83 | 4.87 | 0.976 | 4.17 | 0.221 | 5.59 | 5.13 | 5.03 | 2.12 | 3.38 |
| GCTGCTAGGTCAGGTTGGTGAGCTAACGGGTACG | 1.04 | 0.598 | -0.365 | 0.053 | -0.485 | 1.22 | 0.336 | 0.876 | -0.603 | 0.225 |
| CCTACTGGGCCAGTCAGAGGTCATTGATCATATG | 2.43 | 3.71 | 5.39 | 3.58 | -0.105 | 3.66 | 2.18 | 3.32 | 0.876 | 2.2 |
| GCGGCTAGGTCAGGTTGGTCAGCTAACGGGTACG | 1.14 | 0.573 | -0.172 | 0.648 | -0.613 | 1.33 | 0.166 | 0.609 | -0.687 | 0.275 |
| ATCTCTAGGTAAAAGTTAAGTGAATCCCGAGGAT | 0.172 | 0.0131 | -0.136 | -0.0735 | 0.69 | 1.58 | 3.42 | 4.91 | 2.79 | 4.71 |
| TCTGGTAGATCAATAGAGGTTAAGAAAGTGCGCT | 0.764 | 3.4 | 0.62 | 1.81 | -0.161 | 1.62 | -0.137 | 1.4 | 2.44 | 1.78 |
| AGTCAAAGTTCAGTACGAGGTAACGTAAAGCACG | 3.32 | 3.34 | 1.28 | 1.83 | 0.584 | 2.76 | 3.76 | 4.15 | 1.8 | 2.93 |
| CGTCAAAGTTCAACTAAGGTAACGTACAGCACGC | 7.43 | 6.41 | 4.76 | 4.34 | 2.05 | 5.25 | 5.21 | 5.62 | 2.85 | 4.59 |
| ATATGTAGGTTAGCTGGGGCCATTCAGACTAGGC | 0.601 | 1.15 | 0.0611 | 0.901 | 0.197 | 2.55 | 3.09 | 2.56 | 0.952 | 2.06 |
| GCTATTAGTTGAAAGAGCAACCGAATGATTCTCG | -0.368 | -0.335 | -0.0598 | -0.509 | -0.535 | 0.321 | 0.704 | 1.95 | 0.137 | 1.51 |
| CCTCTTAGTTGACCATAAGGGCAACCGAAGCTCG | 0.875 | 0.419 | 0.345 | 0.647 | 0.541 | 0.868 | 0.219 | 0.342 | -0.34 | 0.305 |
| TCTTCTAGATCAAGCAGGTTAAGAAAGCCTGAGT | 0.122 | 0.597 | -0.208 | 0.619 | -0.0275 | 0.769 | -0.479 | 1.7 | 3.16 | 2.53 |

| Sequence | PBM binding z-score [1] | PBM binding z-score [2] | PBM binding z-score [3] | PBM binding z-score [4] | PBM binding z-score [5] | PBM binding z-score [6] | PBM binding z-score [7] | PBM binding z-score [8] | PBM binding z-score [9] | PBM binding z-score [10] |
| --- | --- | --- | --- | --- | --- | --- | --- | --- | --- | --- |
| ATCTCTAGGTAACGAAGTTCAGTGAATGCCGAAC | 0.145 | 0.276 | 0.427 | 0.411 | 0.414 | 0.915 | 0.812 | 1.02 | 0.0863 | 0.766 |
| TCGAGTAGGTTAGCAATGGGGCATTCAGCTTTCT | -0.119 | 0.188 | -0.715 | 0.235 | -0.623 | 0.539 | -0.248 | 0.643 | 1.08 | 1.09 |
| CTAGAAAGGTCGGTTGAGGTGAGTATACGGATAA | 3.11 | 1.64 | -0.0561 | 1.64 | -0.0428 | 2.6 | 0.509 | 1.1 | 0.117 | 0.585 |
| TCTGCTAGGCCAACGATGGTCAGCTAATCTGCTA | -1.19 | -0.741 | -1.19 | -1.05 | -1.1 | -0.375 | -0.327 | 0.663 | 1.12 | 0.978 |
| GTACAAAGGTGAATAGGTCGTTGATGAGTAGGCG | 2.27 | 2.19 | 0.326 | 1.78 | -0.0357 | 4.09 | 4.55 | 4.78 | 2.17 | 4.03 |
| TGAATTAGGTTAAAGATCAGGGAACGTGGCGTCG | 0.694 | 0.724 | 0.0716 | 0.548 | 0.342 | 4.09 | 6.76 | 7.47 | 5.99 | 8.06 |
| CAAACTAGGTCACGGTCAAAGTCGGTTTGTGCCA | 5.44 | 4.31 | 1.73 | 3.13 | 0.506 | 5.57 | 9.6 | 7.81 | 5.91 | 7.67 |
| ATCGAAAGCTCGACGAGGTGAGTATACACCGTTT | -0.406 | -0.524 | -0.742 | -0.456 | -0.163 | -0.348 | 0.614 | -0.448 | 0.105 | -0.367 |
| TGTCAAAGTGCAAAGGTAACGTAAGTATCCACAC | 1.4 | 1.63 | -0.525 | 1.5 | -0.151 | 3.32 | 5.23 | 5.16 | 2.4 | 4.4 |
| CCTAGCAGGCCAATCTGGGTCACTCCAGGCTTGA | 0.645 | 1.09 | -0.166 | 0.329 | -1.31 | 2.6 | 1.99 | 2.05 | -0.235 | 1.03 |
| TCTAGCAGGCAAGAGGGTCACTCAAGAGGTACGG | 0.555 | 0.86 | -0.678 | 1.18 | -1.24 | 2.25 | 1.01 | 1.76 | 1.7 | 1.82 |
| GGAACGAGGGCAAGTTGGTAGCAGAGTTTGATGG | 0.88 | 0.565 | -0.29 | 0.202 | -0.428 | 1.58 | 0.752 | 0.875 | -0.334 | 0.0314 |
| CCTTACGGGTCACTCCAGGTTAAAGCATCGGAGT | 5.18 | 7.96 | 2.58 | 5.93 | 0.173 | 4.59 | 3.59 | 4.06 | 1.02 | 2.86 |
| AGAATTAGGTTAAGATCAGGGAAACAGAATACAT | 0.832 | 0.821 | 0.412 | 0.748 | 0.359 | 2.94 | 3.33 | 2.93 | 1.28 | 2.24 |
| TCTATGAGTTGAAGGGCAACCGACGAGTCCGTTT | 0.419 | 0.7 | -0.373 | 0.405 | -0.437 | 1.2 | 0.607 | 1.51 | 2.54 | 2.22 |
| CGAACTAGTTCATTGACAGGACAGTGAATAGTAA | 0.24 | 0.585 | 0.0589 | 0.212 | -0.317 | 0.375 | 0.284 | 0.0577 | -0.0865 | -0.122 |
| GCTAGCAGGCCCTTTGGGTCACTCAATGACGGGC | -0.0163 | -0.0683 | -0.519 | -0.325 | -1.53 | 0.647 | 0.157 | 0.373 | -0.568 | 0.116 |
